Data as given in PubChem BioAssay (NCI).
The panel holds about 79,000 compounds, 15% with a hit somewhere; the sample as a whole holds those more often. A number with no mark means an inactive call. Activity calls are given as the source filed them. Cut-off read from the data, not from the text of the source: active = growth inhibition above about 70%; inactive = the rest.

Tests used:
[1] = NCI Yeast Anticancer Drug Screen. Data for the rad52 strain (AID 147);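 note: 0% = growth of vehicle-treated control cultures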; settings: S. cerevisiae rad52 mutant growth inhibition, stronger effect = higher value
How it was run: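 Here a repair-compromised yeast strain receives each compound; its growth is then quantified and normalised to vehicle-only controls.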

[2] = NCI Yeast Anticancer Drug Screen. Data for the wt1 strain (AID 149);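 note: 0% = growth of vehicle-treated wt1 cultures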; settings: S. cerevisiae wt1 strain (SPY 50644) growth inhibition, stronger effect = higher value
How it was run: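 Measured: growth of wt1 yeast under compound versus vehicle treatment, reported as inhibition.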

[3] = NCI Yeast Anticancer Drug Screen. Data for the mgt1 strain (AID 153); settings: S. cerevisiae mgt1 mutant growth inhibition, stronger effect = higher value
How it was run: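 Measured: inhibition of mgt1 yeast growth by compound, normalized to vehicle-treated cultures.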

[4] = NCI Yeast Anticancer Drug Screen. Data for the mec2-1 strain (AID 157); settings: S. cerevisiae mec2-1 strain, stronger effect = higher value
How it was run: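 Using mec2-1 yeast: add compound, measure growth, express inhibition versus vehicle-treated cultures.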

[5] = NCI Yeast Anticancer Drug Screen. Data for the rad14 strain (AID 159);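 note: 0% = growth of vehicle-treated control cultures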; settings: S. cerevisiae rad14 strain growth inhibition, stronger effect = higher value
How it was run: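 Here, inhibition of yeast growth was measured after compound exposure, using a strain with a genetic defect in DNA damage repair and vehicle-treated cultures as the reference.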

[6] = NCI Yeast Anticancer Drug Screen. Data for the sgs1 mgt1 strain (AID 161);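 note: 0% = growth of cultures given vehicle only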; settings: S. cerevisiae sgs1 mgt1 strain, stronger effect = higher value
How it was run: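 This yeast growth screen uses a strain with defined DNA-repair lesions; compound-treated growth is compared with vehicle-treated growth.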

[7] = NCI Yeast Anticancer Drug Screen. Data for the CLN2oe strain (AID 163);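 note: 0% = growth of vehicle-only control cultures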; settings: S. cerevisiae CLN2oe strain, stronger effect = higher value
How it was run: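 Whole-cell yeast growth assay. A strain engineered for altered cell-cycle control received compound, and inhibition relative to vehicle-treated cultures was recorded.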

[8] = NCI Yeast Anticancer Drug Screen. Data for the cln2 rad14 strain (AID 165);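 note: 0% = growth equal to vehicle treated cultures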; settings: S. cerevisiae cln2 rad14 strain, stronger effect = higher value
How it was run: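 Yeast strain cln2 rad14, bearing defects in cell cycle control and DNA repair, serves as the test system; values reflect growth inhibition compared with vehicle.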

[9] = NCI Yeast Anticancer Drug Screen. Data for the bub3 strain (AID 167); settings: S. cerevisiae bub3 mutant strain, stronger effect = higher value
How it was run: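 Whole-cell yeast assay. The mutant strain was incubated with compounds, and growth inhibition was determined by comparison with vehicle-treated cells.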

[10] = NCI Yeast Anticancer Drug Screen. Data for the wt2 strain (AID 169);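 note: 0% = growth of vehicle-treated yeast cultures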; settings: S. cerevisiae wt2 strain growth inhibition, stronger effect = higher value
How it was run: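 Treated yeast vs. vehicle-treated yeast: growth inhibition determined.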

[11] = NCI Yeast Anticancer Drug Screen. Data for the mlh1 strain (AID 171);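 note: 0% = growth of vehicle-treated control cultures of the same strain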; settings: S. cerevisiae mlh1 strain growth inhibition, stronger effect = higher value
How it was run: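 A yeast strain with a defined genetic lesion serves as the test organism. Cultures receive compound or vehicle, and growth is measured.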

[12] = NCI Yeast Anticancer Drug Screen. Data for the sgs1 strain (AID 173);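 note: 0% = growth of vehicle-only control cultures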; settings: S. cerevisiae sgs1 mutant, stronger effect = higher value
How it was run: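 A genetically defined yeast mutant is incubated with the test compound, and its growth is compared to that of the same strain given vehicle.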

[13] = NCI Yeast Anticancer Drug Screen. Data for the mlh1 rad18 strain (AID 175); settings: S. cerevisiae mlh1 rad18 strain growth inhibition, stronger effect = higher value
How it was run: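 Steps: expose repair-defective yeast to compound; measure growth; express inhibition against vehicle-treated controls.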

[14] = NCI Yeast Anticancer Drug Screen. Data for the rad18 strain (AID 177); settings: S. cerevisiae rad18 mutant growth inhibition, stronger effect = higher value
How it was run: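 Measured value is growth inhibition of a yeast strain bearing a DNA repair alteration, referenced to vehicle-treated cells.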

[15] = NCI Yeast Anticancer Drug Screen. Data for the rad50 strain (AID 155);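 note: 0% = growth of vehicle-only cultures of the same strain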; settings: S. cerevisiae rad50 strain growth inhibition, stronger effect = higher value
How it was run: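 Growth of the mutant yeast was measured after compound exposure and referenced to vehicle-treated cultures.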

[16] = at 5.0 µM (retest, dose inferred, filed as 0.5)
[17] = at 50.0 µM (retest, dose inferred, filed as 5.0)

O=C(O)c1cc2ccc(Cl)cc2c(O)c1C1=CCCCC1
growth inhibition ([1]; at 1.2 µM): 6%
growth inhibition ([1]; at 3.7 µM): 8%
growth inhibition ([1]; at 11.0 µM): 26%
growth inhibition ([1]; at 33.0 µM): 46%
growth inhibition ([1]; at 100.0 µM): 78% (active)
growth inhibition ([2]; at 1.2 µM): -10%
growth inhibition ([2]; at 3.7 µM): 2%
growth inhibition ([2]; at 11.0 µM): 6%
growth inhibition ([2]; at 33.0 µM): 28%
growth inhibition ([2]; at 100.0 µM): 73% (active)
growth inhibition ([3]; at 1.2 µM): 7%
growth inhibition ([3]; at 3.7 µM): -15%
growth inhibition ([3]; at 11.0 µM): 1%
growth inhibition ([3]; at 33.0 µM): 42%
growth inhibition ([3]; at 100.0 µM): 84% (active)
growth inhibition ([4]; at 1.2 µM): 22%
growth inhibition ([4]; at 3.7 µM): 18%
growth inhibition [4, 16]: -1%
growth inhibition ([4]; at 11.0 µM): 22%
growth inhibition ([4]; at 33.0 µM): 40%
growth inhibition [4, 17]: 58%
growth inhibition ([4]; at 50.0 µM): 69.1%
growth inhibition ([4]; at 100.0 µM): 69%
growth inhibition ([5]; at 1.2 µM): -6%
growth inhibition ([5]; at 3.7 µM): -10%
growth inhibition ([5]; at 11.0 µM): 9%
growth inhibition ([5]; at 33.0 µM): 30%
growth inhibition ([5]; at 100.0 µM): 75% (active)
growth inhibition [6, 16]: 0%
growth inhibition [6, 17]: 76% (active)
growth inhibition ([6]; at 50.0 µM): 79.8% (active)
growth inhibition ([7]; at 1.2 µM): 17%
growth inhibition ([7]; at 3.7 µM): -2%
growth inhibition ([7]; at 11.0 µM): 4%
growth inhibition ([7]; at 33.0 µM): 40%
growth inhibition ([7]; at 100.0 µM): 71% (active)
growth inhibition [8, 16]: 12%
growth inhibition [8, 17]: 63%
growth inhibition ([8]; at 50.0 µM): 56.9%
growth inhibition ([9]; at 1.2 µM): 14%
growth inhibition ([9]; at 3.7 µM): -8%
growth inhibition [9, 16]: 26%
growth inhibition ([9]; at 11.0 µM): -5%
growth inhibition ([9]; at 33.0 µM): 32%
growth inhibition [9, 17]: 64%
growth inhibition ([9]; at 50.0 µM): 60.4%
growth inhibition ([9]; at 100.0 µM): 78% (active)
growth inhibition ([10]; at 1.2 µM): 5%
growth inhibition ([10]; at 3.7 µM): 5%
growth inhibition ([10]; at 11.0 µM): 23%
growth inhibition ([10]; at 33.0 µM): 52%
growth inhibition ([10]; at 100.0 µM): 87% (active)
growth inhibition ([11]; at 1.2 µM): 26%
growth inhibition ([11]; at 3.7 µM): 24%
growth inhibition ([11]; at 11.0 µM): 41%
growth inhibition ([11]; at 33.0 µM): 68%
growth inhibition ([11]; at 100.0 µM): 87% (active)
growth inhibition ([12]; at 1.2 µM): 23%
growth inhibition ([12]; at 3.7 µM): 23%
growth inhibition ([12]; at 11.0 µM): 39%
growth inhibition ([12]; at 33.0 µM): 65%
growth inhibition ([12]; at 100.0 µM): 88% (active)
growth inhibition [13, 16]: -7%
growth inhibition [13, 17]: 74% (active)
growth inhibition ([13]; at 50.0 µM): 62.4%
growth inhibition ([14]; at 1.2 µM): 22%
growth inhibition ([14]; at 3.7 µM): 21%
growth inhibition ([14]; at 11.0 µM): 25%
growth inhibition ([14]; at 33.0 µM): 52%
growth inhibition ([14]; at 100.0 µM): 81% (active)

O=C1/C(=C/c2ccccc2)CCCC1CN1CCCCC1 (stereo not given)
growth inhibition ([1]; at 1.2 µM): 13%
growth inhibition ([1]; at 3.7 µM): 35%
growth inhibition ([1]; at 11.0 µM): 56%
growth inhibition ([1]; at 33.0 µM): 72% (active)
growth inhibition ([1]; at 100.0 µM): 78% (active)
growth inhibition ([2]; at 1.2 µM): 10%
growth inhibition ([2]; at 3.7 µM): 19%
growth inhibition ([2]; at 11.0 µM): 28%
growth inhibition ([2]; at 33.0 µM): 31%
growth inhibition ([2]; at 100.0 µM): 34%
growth inhibition ([3]; at 1.2 µM): 16%
growth inhibition ([3]; at 3.7 µM): 44%
growth inhibition ([3]; at 11.0 µM): 59%
growth inhibition ([3]; at 33.0 µM): 85% (active)
growth inhibition ([3]; at 100.0 µM): 96% (active)
growth inhibition ([15]; at 1.2 µM): 13%
growth inhibition ([15]; at 3.7 µM): 26%
growth inhibition [15, 16]: 29%
growth inhibition ([15]; at 11.0 µM): 39%
growth inhibition ([15]; at 33.0 µM): 61%
growth inhibition [15, 17]: 79% (active)
growth inhibition ([15]; at 50.0 µM): 72.3% (active)
growth inhibition ([15]; at 100.0 µM): 68%
growth inhibition ([5]; at 1.2 µM): 48%
growth inhibition ([5]; at 3.7 µM): 70% (active)
growth inhibition ([5]; at 11.0 µM): 92% (active)
growth inhibition ([5]; at 33.0 µM): 98% (active)
growth inhibition ([5]; at 100.0 µM): 98% (active)
growth inhibition [6, 16]: 40%
growth inhibition [6, 17]: 80% (active)
growth inhibition ([6]; at 50.0 µM): 85.7% (active)
growth inhibition ([7]; at 1.2 µM): 40%
growth inhibition ([7]; at 3.7 µM): 59%
growth inhibition ([7]; at 11.0 µM): 67%
growth inhibition ([7]; at 33.0 µM): 80% (active)
growth inhibition ([7]; at 100.0 µM): 83% (active)
growth inhibition [8, 16]: 65%
growth inhibition [8, 17]: 69%
growth inhibition ([8]; at 50.0 µM): 75.4% (active)
growth inhibition ([9]; at 1.2 µM): 30%
growth inhibition ([9]; at 3.7 µM): 53%
growth inhibition [9, 16]: 12%
growth inhibition ([9]; at 11.0 µM): 79% (active)
growth inhibition ([9]; at 33.0 µM): 95% (active)
growth inhibition [9, 17]: 83% (active)
growth inhibition ([9]; at 50.0 µM): 82.9% (active)
growth inhibition ([9]; at 100.0 µM): 97% (active)
growth inhibition ([10]; at 1.2 µM): 19%
growth inhibition ([10]; at 3.7 µM): 31%
growth inhibition ([10]; at 11.0 µM): 51%
growth inhibition ([10]; at 33.0 µM): 79% (active)
growth inhibition ([10]; at 100.0 µM): 87% (active)
growth inhibition ([11]; at 1.2 µM): 4%
growth inhibition ([11]; at 3.7 µM): 16%
growth inhibition ([11]; at 11.0 µM): 26%
growth inhibition ([11]; at 33.0 µM): 34%
growth inhibition ([11]; at 100.0 µM): 38%
growth inhibition ([12]; at 1.2 µM): 29%
growth inhibition ([12]; at 3.7 µM): 42%
growth inhibition ([12]; at 11.0 µM): 67%
growth inhibition ([12]; at 33.0 µM): 86% (active)
growth inhibition ([12]; at 100.0 µM): 91% (active)
growth inhibition [13, 16]: 43%
growth inhibition [13, 17]: 75% (active)
growth inhibition ([13]; at 50.0 µM): 74.7% (active)
growth inhibition ([14]; at 1.2 µM): 34%
growth inhibition ([14]; at 3.7 µM): 59%
growth inhibition ([14]; at 11.0 µM): 74% (active)
growth inhibition ([14]; at 33.0 µM): 83% (active)
growth inhibition ([14]; at 100.0 µM): 90% (active)
